The values that follow come from PubChem BioAssay AID2130 (The Scripps Research Institute Molecular Screening Center, 2009).

Out of some 320,000 compounds screened, about 1,700 (0.53%) were called active. The sample holds actives, similar compounds and a random draw of the others, so the mix is not that of the screen.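 Rule for the calls: active = inhibition above the campaign mean of all compounds plus 3 SD (cut at about 26% in these data); inactive = the rest.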

In the assay the target is Protein phosphatase methylesterase 1 (Homo sapiens) (UniProt Q9Y570). The assay can be described thus: human PME-1 methylesterase blockers – biochemical, fluorescence polarization, FP-Rh probe, HTS, primary screen (AID 2130).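 Note: competitive labeling of PME-1 active site by serine hydrolase directed probe; 0% = PME-1 with DMSO and 100% = wells lacking PME-1 enzyme; inhibitors block probe labeling so polarization falls and inhibition rises.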 The note with it: recombinant PME-1, FP-Rh probe fluorescence polarization; at 5.9 µM; active compounds read high.
Protein phosphatase methylesterase 1 (Homo sapiens), sequence (Q9Y570 whole entry, looked up): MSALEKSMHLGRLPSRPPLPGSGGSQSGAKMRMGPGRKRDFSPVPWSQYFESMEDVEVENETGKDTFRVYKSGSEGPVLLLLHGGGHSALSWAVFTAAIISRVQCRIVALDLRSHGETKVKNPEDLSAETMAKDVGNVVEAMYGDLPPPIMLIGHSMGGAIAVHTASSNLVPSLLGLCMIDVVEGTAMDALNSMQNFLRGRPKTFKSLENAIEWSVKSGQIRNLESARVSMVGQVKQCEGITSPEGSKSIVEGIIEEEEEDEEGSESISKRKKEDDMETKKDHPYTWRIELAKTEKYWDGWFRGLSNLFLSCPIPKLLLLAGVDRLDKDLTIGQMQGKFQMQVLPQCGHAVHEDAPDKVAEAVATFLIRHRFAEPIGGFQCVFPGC
With `Cc1csc2nc(COC(=O)c3cccc(N(C)C)c3)cc(=O)n12`, the inhibition was 3.78% (inactive).

For `CC(=O)c1c(C)n(-c2ccc(N(C)C)cc2)c2ccc(OCC(N)=O)cc12`, the inhibition was 26.2% (active).

Turning to `CCOC(=O)c1ccc(Nc2cc3ccccc3c(=O)[nH]2)cc1`, the inhibition was 51.5% (active).

For the compound `COC(=O)c1ccc(CN2C(=O)NC(c3ccccc3)(c3ccccc3)C2=O)o1`, the inhibition is 0.13% (inactive).

`COc1ccc(CC(NC(C)=O)C(=O)NC2CCN(C(=O)Nc3ccc(C#N)cc3)CC2)cc1OC` (stereo not given): the inhibition is 2.43% (inactive).

As to `Cc1cccc(N2CCN(Cc3nc(C4CC4)no3)CC2)n1`, the inhibition was 0.08% (inactive).

As for `COc1cc(/C=N\Nc2nc(-c3cccs3)c(NC(C)=O)s2)ccc1O`, the inhibition was 7.62% (inactive).

As to `N#C/C(=C/c1ccc(N2CCCCC2)o1)C(=O)NCCc1c[nH]c2ccccc12`, the inhibition was 31.4% (active).

Consider `Cc1ccc(C2C3=C(Nc4[nH]n(-c5ccccc5)c(=O)c42)c2ccccc2C3=O)cc1` (stereo not given), for which the inhibition was 36.4% (active).

On to `N#CCCN(C(=O)COC(=O)C1CCN(c2ccc(C(F)(F)F)cn2)CC1)c1ccc(F)cc1`, for which the inhibition is 1.79% (inactive).

Turning to `O=c1c2sccc2nc(SCc2cc(=O)n3ccccc3n2)n1-c1ccc(Br)cc1`, the inhibition is 6.68% (inactive).

Turning to `CC[N+](C)(CC)CCC[n+]1c(-c2ccccc2)c2cc(N)ccc2c2ccc(N)cc21`, the inhibition is 54.4% (active).

As to `CCOC(=O)c1c(C)[nH]c(C2=NNC(=NC(C)COC)SC2)c1C` (stereo not given), the inhibition is -7.22% (inactive).

For the compound `O=C(Nc1ccccc1C(=O)N1CCOCC1)c1ccc(Cl)cc1`, the inhibition is -4.46% (inactive).

For the compound `CCC(C)(C)N=C(NC#N)Nc1cccnc1`, the inhibition was -2.16% (inactive).

As to `Cc1ccc(-c2ccnc3nc(Sc4ncc(C(F)(F)F)cc4Cl)nn23)cc1`, the inhibition was -0.19% (inactive).

`CCCCC(=O)Nc1nc(C)c(-c2csc(Nc3ccc(Cl)cc3)n2)s1`: the inhibition is 16.9% (inactive).

For `COc1ccccc1OCCn1c(SCC(N)=O)nc2ccccc21`, the inhibition is -4.12% (inactive).

For the compound `CC(C)(C)OC(=O)NNc1c2ccccc2nc2ccccc12`, the inhibition is 17.6% (inactive).

`CS(=O)(=O)N(CC(=O)Nc1ccc(F)cc1F)c1cccc([N+](=O)[O-])c1`: the inhibition is -2.56% (inactive).

As to `CCNC(=S)N(CCN(CC)CC)Cc1cc2cc3c(cc2[nH]c1=O)OCO3`, the inhibition is -3.38% (inactive).

On to `CC1C(c2ccccc2)=[N+]([O-])C2(CCCC2)N1O` (stereo not given), for which the inhibition was -10.2% (inactive).

`CCOc1ccc(-c2cn(S(=O)(=O)c3cccc4nsnc34)nc2N)cc1`: the inhibition is 2.2% (inactive).

In the case of `COc1cc(/C=N/NC(=O)c2ccc(N3CCCC3=O)cc2)ccc1O`, the inhibition is 5.91% (inactive).

On to `O=C(NCCS(=O)(=O)N1CCN(c2ccccc2F)CC1)c1ccc(Br)o1`, for which the inhibition was 3.82% (inactive).

With `Cc1cc(OCC(=O)NCC(O)c2ccccc2)c2c(C)c(C)c(=O)oc2c1` (stereo not given), the inhibition was 1.37% (inactive).

Regarding `CN(Cc1c(F)cccc1Cl)S(=O)(=O)c1cccs1`, the inhibition is 4.21% (inactive).

For the compound `Cn1nccc1NC(=O)Nc1ccc(OC(F)(F)F)cc1`, the inhibition is 8.73% (inactive).

For the compound `COC(=O)COc1cccc2c(=O)n(CC(=O)NCc3ccccc3)ccc12`, the inhibition is -7.45% (inactive).

For `COc1cnn(-c2ccc([N+](=O)[O-])cc2)c(=O)c1Cl`, the inhibition is -4.7% (inactive).

Regarding `COc1ccc(CNC(=O)COc2ccccc2C(=O)c2cnn(-c3ccccc3)c2)cc1OC`, the inhibition is -5.4% (inactive).

As to `Cc1nc2ccccc2nc1N/N=C/c1ccc(O)cc1O`, the inhibition was 36.9% (active).

As to `O=C(NCc1cccs1)C1CCN(S(=O)(=O)c2ccc3c(c2)OCCO3)CC1`, the inhibition was 10.8% (inactive).

As to `CCOC(=O)N1CCN(C(=O)COCc2cc(-c3ccc4c(c3)OCO4)on2)CC1`, the inhibition was -4.28% (inactive).

Take `O=C(C(=O)N1CCc2ccccc2C1)c1c[nH]c2ccccc12`: the inhibition is -0.44% (inactive).

For the compound `CC(=O)N1CCc2c(sc(NC(=O)CCS(=O)(=O)c3ccccc3)c2C#N)C1`, the inhibition was -1.35% (inactive).

Consider `CCOc1ccc2nc(NC(=O)CSc3nc4c(c(=O)n(C)c(=O)n4C)n3CC)sc2c1`, for which the inhibition was 1.27% (inactive).

In the case of `C=CCCC(=O)Nc1nc(C)c(-c2csc(Nc3ccc(Cl)cc3)n2)s1`, the inhibition was 28.8% (active).

Consider `COc1cccc(CNC(=O)CN2C(=O)NC(Cc3ccccc3)(c3ccccc3)C2=O)c1` (stereo not given), for which the inhibition is -2.37% (inactive).

`O=S(=O)(NCCc1ccc(Cl)cc1)c1cccs1`: the inhibition was 6.08% (inactive).

In the case of `Cc1ccc(-c2csc(-c3c[nH]c4ccccc34)n2)cc1`, the inhibition was 27.5% (active).

As to `COc1ccc(NC(=O)CCCNC(=O)Cn2cnc3sc4c(c3c2=O)CCCC4)cc1OC`, the inhibition is 3.69% (inactive).

With `Cc1ccc(S(=O)(=O)n2cnc3ccccc32)c(C)c1`, the inhibition is -0.58% (inactive).

Regarding `O=C(NCCCN1CCCCC1)C1CC(=O)N(CCc2ccccc2)C1` (stereo not given), the inhibition was 0.2% (inactive).

On to `CCCCCN(C(=O)CCC(=O)OCCOc1ccc(OC)cc1)c1c(N)n(CCCC)c(=O)[nH]c1=O`, for which the inhibition is -1.09% (inactive).

As for `COc1ccc(NC(=O)CCNC(=O)Cn2cnc3sc4c(c3c2=O)CCCC4)cc1OC`, the inhibition was -4.87% (inactive).

With `COC(=O)c1sc(=S)n(-c2ccc(Cl)cc2)c1C`, the inhibition was -0.65% (inactive).

For `COc1ccc(C(=O)OC(C)C(=O)NC2CCCC2)cc1S(=O)(=O)N1CCOCC1` (stereo not given), the inhibition is 2.8% (inactive).

For `O=C(Oc1cccc(N2C(=O)C3C4c5ccccc5C(c5ccccc54)C3C2=O)c1)c1ccco1` (stereo not given), the inhibition is 2.64% (inactive).

Turning to `Cc1ccc(N(Cc2ccc(C(=O)Nc3ccccc3C(=O)NCc3ccco3)cc2)S(C)(=O)=O)cc1C`, the inhibition was -28.2% (inactive).

For the compound `FC(F)(F)c1nc(-c2ccccc2)ncc1-c1nnnn1-c1ccccc1`, the inhibition was -1.36% (inactive).

Turning to `Cc1[nH]c2c(C(=O)N3CCCC(CCC(=O)NCc4ccccc4F)C3)cccc2c1C` (stereo not given), the inhibition was 28.6% (active).

With `O=C(CNCc1cccs1)Nc1cc(S(=O)(=O)N2CCCC2)ccc1Cl`, the inhibition was 22% (inactive).

Take `C=CCn1cc(-c2cccc(C(F)(F)F)c2)cc(C#N)c1=O`: the inhibition is 1.51% (inactive).

Take `CSCCC(NS(=O)(=O)/C=C/c1ccccc1)C(=O)N1CCC(C)CC1` (stereo not given): the inhibition is 6.82% (inactive).

For the compound `O=C(CCc1nnc2ccc(NCCCN3CCCC3=O)nn12)NCc1ccccc1Cl`, the inhibition is -0.36% (inactive).

As for `Cc1cc(C)cc(NC(=S)NCCc2c[nH]c3ccccc23)c1`, the inhibition was 26.7% (active).

Consider `COC(=O)CSc1nc2c(c(C3CC=CCC3)c1C#N)CCC2` (stereo not given), for which the inhibition is -1.86% (inactive).

Take `COc1cccc(C(=O)Nc2nnc(S(=O)(=O)N3CCCCC3)s2)c1`: the inhibition was -0.5% (inactive).

Take `CC(=O)N/C(=C/c1ccc(Cl)cc1)C(=O)NCCc1c[nH]c2ccccc12`: the inhibition is 1.47% (inactive).

By inhibition is commonly meant the relative decrease from the control value, in per cent.
